“And” between values parts separate entries of the source, which are not always exact repeats. Equal values may be shown once. The source made the active and inactive calls. The calls were made as follows: active = hit-call score of the fitted dose curve at least 0.9, where 1 is the maximum; inconclusive = response in the unintended direction; inactive = score below 0.9.
Target: rat CYP2A2, Cyp2a2 (gene 24895) (UniProt P15149)
Test: NVS_ADME_rCYP2A2: NovaScreen (NVS) CYP450-related Enzyme Activity (ADME) Assay for rat CYP2A2 (AID 2283116)
Description: NVS_ADME_rCYP2A2 is a biochemical, single-readout assay that uses extracted gene-proteins in a cell-free assay. Measurements were taken 0.2 hour after chemical dosing in a 96-well plate.NVS_ADME_rCYP2A2 is one of one assay component(s) measured or calculated from the NVS_ADME_rCYP2A2 assay. It is designed to make measurements of enzyme activity, a form of enzyme reporter, as detected with fluorescence intensity signals by Fluorescence technology.Data from the assay component NVS_ADME_rCYP2A2 was analyzed into 1 assay endpoint. This assay endpoint, NVS_ADME_rCYP2A2, was analyzed in the positive analysis fitting direction relative to Acetonitrile as the negative control and baseline of activity. Using a type of enzyme reporter, loss-of-signal activity can be used to understand changes in the enzymatic activity as they relate to the gene Cyp2a2. Furthermore, this assay endpoint can be referred to as a primary readout, because this assay has produced multiple assay endpoints where this one serves a enzymatic activity function. To generalize the intended target to other relatable targets, this assay endpoint is annotated to the cyp intended target family, where the subfamily is xenobiotic metabolism.
Binding assays used specific radioligands (tritiated, iodinated) with non-radioactive competitive displacement ligands in agonist or antagonist protocols (as indicated) and various reference compounds and inhibitors to titrate specific binding to receptors and transporters. Most enzyme assays (CYPs, kinases, phosphatases, proteases, HDACs) used recombinant protein and specific substrates (fluorescence mostly, some colorimetric and radioactive) and inhibitors, followed by a biochemical separation of substrate and product. All assays for the biochemical HTS were initially run in duplicate at a single concentration (10 uM for CYP450 assays and 25 uM for all others). Assay-chemical combinations meeting a pre-defined threshold (e.g., 30% inhibition and other criteria defined below) were then run in singleton concentration-response format with maximum concentration of 20 uM for CYPs and 50 uM for all others. Each assay was run with positive and negative controls, and concurrent controls on every plate. The follow-up (secondary) screen tested active chemical-pairs in concentration series, as well as a few additional assays not tested in the primary screen, some selected negative inactives, and several cases re-run in the concentration series for confirmatory purposes.

Sequence of rat CYP2A2, Cyp2a2 (gene 24895) (P15149 whole entry, looked up): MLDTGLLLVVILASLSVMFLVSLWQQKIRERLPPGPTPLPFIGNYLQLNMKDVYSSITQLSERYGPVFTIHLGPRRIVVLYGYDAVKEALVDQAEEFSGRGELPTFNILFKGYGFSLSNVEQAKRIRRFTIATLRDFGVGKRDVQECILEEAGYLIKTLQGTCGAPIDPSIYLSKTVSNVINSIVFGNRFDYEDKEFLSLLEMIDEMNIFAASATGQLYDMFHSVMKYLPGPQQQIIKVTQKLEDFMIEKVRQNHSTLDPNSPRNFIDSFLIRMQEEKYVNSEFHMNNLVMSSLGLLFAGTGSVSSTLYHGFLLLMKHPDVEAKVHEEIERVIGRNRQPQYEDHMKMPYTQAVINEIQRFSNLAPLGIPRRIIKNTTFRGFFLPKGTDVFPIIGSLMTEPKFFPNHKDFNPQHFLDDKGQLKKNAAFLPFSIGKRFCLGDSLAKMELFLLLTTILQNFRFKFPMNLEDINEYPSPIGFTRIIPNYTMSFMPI

SMILES | AC50 | outcome
CCOc1cc(C(C)(C)C)ccc1C1COC(c2c(F)cccc2F)=N1 (stereo unspecified) | 1.15 µM (active) | 
CC1(C)CCC(=Cc2ccc(Cl)cc2)C1(O)Cn1cncn1 (stereo unspecified) | 0.299 µM (active) | 
COP(=S)(OC)SCn1nnc2ccccc2c1=O | 5.47 µM (active) | 
Cc1c(COC(=O)[C@@H]2[C@H](/C=C(\Cl)C(F)(F)F)C2(C)C)cccc1-c1ccccc1 |  | inactive
CC(C)C1(C)N=C(c2ncccc2C(=O)O)NC1=O (stereo unspecified) | 6.92 µM (active) | 
CCCCC(O)(Cn1cncn1)c1ccc(Cl)cc1Cl (stereo unspecified) | 0.0126 µM (active) | 
CCCN(CC)CC1COC2(CCC(C(C)(C)C)CC2)O1 (stereo unspecified) |  | inactive
CC(C)(C)C(=O)C(Oc1ccc(Cl)cc1)n1cncn1 (stereo unspecified) | 32 nM (active) and 40.6 nM (active) | 
CCCCC(C#N)(Cn1cncn1)c1ccc(Cl)cc1 (stereo unspecified) | 0.238 µM (active) | 
CCN(CC)C(=O)C(C)Oc1cccc2ccccc12 (stereo unspecified) | 5.89 µM (active) | 
CCNP(=S)(OC)O/C(C)=C/C(=O)OC(C)C (stereo unspecified) | 6.86 µM (active) | 

— PubChem BioAssay (EPA / NIEHS)
